Measured values as given in PubChem BioAssay (NCI).
Compounds without any hit were thinned out: in the full panel of roughly 83,000, 20% have a hit.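 Values shown are percent growth following 48 h exposure of cells in 96-well plates to a single concentration of compound; below 10 was considered active.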 Activity calls are given as the source filed them.

What follows are compounds tested on COLO 205 colon (assay: NCI-60 one-dose screen, 48 h (100 = growth as untreated, 0 = no growth, -100 = all killed)). Details: 10 µM.
With `O=[N+]([O-])c1ccc(Sc2ccncn2)c([N+](=O)[O-])c1` the growth was 27% (inactive). In the case of `Cc1cc(=O)cc(C)n1-c1ccccc1`, the growth is reported as 106% (inactive). With `CCOC(=O)c1[nH]c(C)c(C(C)=O)c1C` the growth was 115% (inactive). In the case of `CCOc1ccc(/C=C/C(=O)c2ccccc2)cc1`, the growth is reported as 116% (inactive). `CC(C)CCCC(=O)O` was tested, and the growth was 112% (inactive). In the case of `N#Cc1c(N)sc(=S)c2c1CCCC2`, the growth is reported as 111% (inactive). With `N=c1c(C(=O)OCc2ccccc2)ncc(CCl)n1O` the growth was 116% (inactive). `O=C(c1ccc(O)cc1)c1ccc(O)cc1` was tested, and the growth was 108% (inactive). With `O=C(CS)Nc1ccc2ccccc2c1` the growth was 112% (inactive). In the case of `O=c1cc(-c2ccccc2)oc2c1ccc1ccccc12`, the growth is reported as 85.8% (inactive). In the case of `O=c1cc2oc3cc(O)c(O)cc3c(-c3ccccc3O)c-2cc1O`, the growth is reported as 126% (inactive). `CNC(=S)NC(C)(C)C` was tested, and the growth was 119% (inactive). In the case of `CCCC(=O)Nc1ccc2c(c1)CN1C(=O)c3ccccc3C1=N2`, the growth is reported as 109% (inactive). For `c1ccc(/C(=N\N=C(/c2ccccc2)c2cccs2)c2cccs2)cc1`, the growth was 99.3% (inactive). `CCOC(=O)C1=C(C)NC(=O)NC1c1cccs1` (configuration not stated) was tested, and the growth was 107% (inactive). For `Oc1ccc(N=Nc2ccc(Br)cc2)c(O)c1`, the growth was 129% (inactive). For `COc1nc(N)nc2c1ncn2C1OC(CO)CC1O` (configuration not stated), the growth was 104% (inactive). With `O=S(=O)(O)CC(O)CN1CCN(CCO)CC1` (configuration not stated) the growth was 106% (inactive). In the case of `O=[N+]([O-])c1ccc(-c2noc(-c3cccs3)n2)cc1`, the growth is reported as 111% (inactive). With `COc1cc2cc(OC(C)=O)c3cc4c(cc3c2c(OC)c1OC)OCO4` the growth was 106% (inactive). With `CCC(O)CC(CC)CO` (configuration not stated) the growth was 117% (inactive). In the case of `O=[N+]([O-])c1ccc(/C=C/C=C/c2ccccc2)c(Cl)c1`, the growth is reported as 119% (inactive).
